Data as given in PubChem BioAssay (NCI).
Compounds without any hit were thinned out: in the full panel of roughly 83,000, 20% have a hit.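 Method: cells in 96-well plates; compound added at one concentration; 48 h incubation; percent growth measured; values under 10 scored active.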 A number with no mark means an inactive call. The source made the active and inactive calls.

Columns and labels:
Experiment in all cases: NCI-60 one-dose screen, 48 h (100 = growth as untreated, 0 = no growth, -100 = all killed)
Settings in all cases: 10 µM
HT29 colon = tested on: HT29 colon
SNB-75 CNS = tested on: SNB-75 CNS
SNB-19 CNS = tested on: SNB-19 CNS
U251 CNS = tested on: U251 CNS
PC-3 prostate = tested on: PC-3 prostate
SK-MEL-5 melanoma = tested on: SK-MEL-5 melanoma
UACC-62 melanoma = tested on: UACC-62 melanoma
LOX IMVI melanoma = tested on: LOX IMVI melanoma
SK-MEL-28 melanoma = tested on: SK-MEL-28 melanoma
SK-MEL-2 melanoma = tested on: SK-MEL-2 melanoma
SN12C renal = tested on: SN12C renal
UO-31 renal = tested on: UO-31 renal
TK-10 renal = tested on: TK-10 renal
ACHN renal = tested on: ACHN renal
A498 renal = tested on: A498 renal
CCRF-CEM leukemia = tested on: CCRF-CEM leukemia
MOLT-4 leukemia = tested on: MOLT-4 leukemia
SR leukemia = tested on: SR leukemia
CAKI-1 renal = tested on: CAKI-1 renal

Row | SMILES | growth (HT29 colon) | growth (SNB-75 CNS) | growth (SNB-19 CNS) | growth (U251 CNS) | growth (PC-3 prostate) | growth (SK-MEL-5 melanoma) | growth (UACC-62 melanoma) | growth (LOX IMVI melanoma) | growth (SK-MEL-28 melanoma) | growth (SK-MEL-2 melanoma) | growth (SN12C renal) | growth (UO-31 renal) | growth (TK-10 renal) | growth (ACHN renal) | growth (A498 renal) | growth (CCRF-CEM leukemia) | growth (MOLT-4 leukemia) | growth (SR leukemia) | growth (CAKI-1 renal)
1 | O=[N+]([O-])c1ccc(N/N=C/c2cccc3ccccc23)nc1 | 97.1% | 93.2% | 99.2% | 93% | 90.7% | 100% | 91.4% | 97.1% | 111% | 103% | 103% | 86.9% | 100% | 91.8% | 106% | 14.9% | 57.3% | 79.4% | –
2 | c1ccc(CO[C@H]2CO[C@H]3[C@@H]2OC[C@H]3OCc2ccccc2)cc1 | 107% | 111% | 101% | 104% | 90.6% | 101% | 95.9% | 98.4% | 105% | 104% | 102% | 72.1% | 101% | 101% | 110% | 99.2% | 95.2% | 94.6% | –
3 | C#Cc1ccc(-n2c(/C=C/c3ccc(C(F)(F)F)cc3)nc3ncccc3c2=O)cc1 | 0.334% (active) | 25.7% | 68% | 39.2% | 29.4% | -73.6% (active) | 17% | -18% (active) | 33.3% | -37.1% (active) | 26.6% | 11.6% | 11.4% | 19% | – | 3.18% (active) | 10.2% | 0.507% (active) | 14.9%
4 | Cc1cc2ccccc2nc1-c1ccccc1F | 119% | 112% | 110% | 91.1% | 94.3% | 102% | 105% | 97.8% | 116% | 111% | 110% | 97.3% | 130% | 112% | – | 96.9% | 111% | 110% | 99%
5 | O=C1/C(=C\c2ccc(Cl)cc2)CN(C(=S)Nc2ccccc2)C/C1=C\c1ccc(Cl)cc1 | -77% (active) | -36.3% (active) | -72.9% (active) | -97.7% (active) | -55.6% (active) | -73% (active) | -70.4% (active) | -80.1% (active) | -60.3% (active) | -28.4% (active) | -52% (active) | -95% (active) | -60.5% (active) | -86.8% (active) | – | -2.03% (active) | 5.1% (active) | -15.1% (active) | -17.6% (active)
6 | COc1cc(-c2nc(Nc3nc4ccccc4s3)[nH]c(=O)c2C#N)cc(OC)c1O | 110% | 88.6% | 96.1% | 105% | 101% | 106% | 102% | 106% | 110% | 105% | 102% | 88.1% | 112% | 102% | – | 103% | 94.7% | 108% | 113%
7 | CC/C(=C(/c1ccc(OCCN(C)C)cc1)c1ccc(OC(=O)CCCCCCCCC(=O)c2c(C)[nH]c(/C=C3\N=C(c4ccc[nH]4)C=C3OC)c2C)cc1)c1ccccc1 | 25.9% | 64.7% | 81.4% | 43.5% | 43% | 29.3% | 51.2% | 20.8% | 84.3% | 95.6% | 74.7% | 62.2% | 98% | 87.6% | – | 23.5% | 36.2% | 47.8% | 47.1%
8 | COc1ccc(Cn2c(C(N)=O)cc3c2-c2nc(N)ncc2CCC3)cc1 | 93.2% | 97.2% | 102% | 99.3% | 99.3% | 98.7% | 95.4% | 107% | 99.2% | 105% | 106% | 82.6% | 108% | 97.1% | – | 95.8% | 108% | 108% | 105%
